An excerpt weighted towards active compounds, which were near 21% of everything screened.
VP16 counter – VP16 counterscreen qHTS for inhibitors of ROR gamma transcriptional activity; Drosophila S2 Gal4-VP16 UAS-luciferase, luminescence, 20 h; Potency, µM (series often up to 53.6 µM), inactives show at the top dose activity, negative = inhibition, usual class: inhibitors; 310,000 tested, 3.5% active;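 further: Gal4-VP16 expression switched on by copper sulfate through the metallothionein promoter; potency means the concentration at half of the fitted maximal effect; nearly all actives have a fitted effect of over 50% in size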
TDP1 cell noCPT – qHTS for Inhibitors of human tyrosyl-DNA phosphodiesterase 1 (TDP1): qHTS in cells in absence of CPT; 420,000 tested, 15% active; Potency, µM (highest dose often 46.2 µM), for the others: at the highest dose activity change, negative = growth inhibition, most hits filed as inhibitors; DT40 Tdp1-/- hTDP1 cells, no CPT, ATP luminescence, 48 h; further: potency means the concentration at half of the fitted maximal effect; nearly all actives have a fitted effect of over 55% in size
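Compound effects on proliferation are scored in DT40 Tdp1-/-;hTDP1 cells in the absence of CPT. ATP levels (CellTiter-Glo luminescence) are recorded after a ≥48 hr, 37 °C incubation.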
ELG1 repair inh – qHTS screen for small molecules that inhibit ELG1-dependent DNA repair in human embryonic kidney (HEK293T) cells expressing luciferase-tagged ELG1; Potency, µM (top dose mostly 46.1 µM), for inactives: at the highest dose activity change, negative = inhibition, most hits filed as inhibitors; HEK293T ELG1-luciferase reporter, luminescence, 16 h; DNA damage induced by 5-fluorouridine; 330,000 tested, 2.3% active; AID 504467, 2011; further: potency means the concentration at half of the fitted maximal effect; nearly all actives have a fitted effect of over 55% in size
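Luminescence from the luciferase reporter, measured 30 min after ONE-Glo reagent at room temperature, was the read-out. Beforehand, 2,000 cells per well were exposed for 16 hr at 37 °C to 5-fluorouridine together with compound or vehicle.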
TDP1 cell CPT – qHTS for Inhibitors of human tyrosyl-DNA phosphodiesterase 1 (TDP1): qHTS in cells in presence of CPT | chicken DT40 Tdp1-/-;hTDP1 cells + 20 nM CPT, ATP luminescence, 48 h | Potency, µM (doses to about 46.2 µM), without a hit: top-dose activity change, negative = growth inhibition, most hits filed as inhibitors | 420,000 tested, 12% active; further: potency means the concentration at half of the fitted maximal effect; nearly all actives have a fitted effect of over 55% in size
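Cell growth measured by CellTiter-Glo luminescence after a minimum 48 h, 37 C compound exposure with 20 nM CPT in Tdp1-knockout DT40 cells stably expressing hTDP1, seeded 400/well; qHTS titration format.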
IL-1B inflam inh – qHTS for Inhibitors of Inflammasome Signaling: IL-1-beta AlphaLISA Primary Screen. THP-1 LPS/ATP IL-1B secretion, AlphaLISA, 16 h; hits give low values. activity change, % at 57.5 µM. 360,000 tested, 4.7% active. AID 743279, 2014; in the data active means activity change below about -50%; inconclusive means mostly about -30% to -49%
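THP-1 cells pretreated 1 hr with compounds (up to 57.5 uM final), then stimulated with LPS (250 ng/mL final) plus ATP (1.25 mM final); secreted IL-1B measured by AlphaLISA after 16 hr, decreased signal indicating inhibition.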
RORgamma inh – qHTS for inhibitors of ROR gamma transcriptional activity; Nuclear receptor ROR-gamma (Mus musculus), P51450; Drosophila S2 Gal4-RORgamma UAS-luciferase reporter, 20 h; 310,000 tested, 5.4% active; Potency, µM (series often up to 53.6 µM), for inactives: at the top dose activity change, negative = inhibition, hits mostly inhibitors; further: potency means the concentration at half of the fitted maximal effect; nearly all actives have a fitted effect of over 60% in size
Target sequence (P51450 whole entry, looked up, the tested form may be a part): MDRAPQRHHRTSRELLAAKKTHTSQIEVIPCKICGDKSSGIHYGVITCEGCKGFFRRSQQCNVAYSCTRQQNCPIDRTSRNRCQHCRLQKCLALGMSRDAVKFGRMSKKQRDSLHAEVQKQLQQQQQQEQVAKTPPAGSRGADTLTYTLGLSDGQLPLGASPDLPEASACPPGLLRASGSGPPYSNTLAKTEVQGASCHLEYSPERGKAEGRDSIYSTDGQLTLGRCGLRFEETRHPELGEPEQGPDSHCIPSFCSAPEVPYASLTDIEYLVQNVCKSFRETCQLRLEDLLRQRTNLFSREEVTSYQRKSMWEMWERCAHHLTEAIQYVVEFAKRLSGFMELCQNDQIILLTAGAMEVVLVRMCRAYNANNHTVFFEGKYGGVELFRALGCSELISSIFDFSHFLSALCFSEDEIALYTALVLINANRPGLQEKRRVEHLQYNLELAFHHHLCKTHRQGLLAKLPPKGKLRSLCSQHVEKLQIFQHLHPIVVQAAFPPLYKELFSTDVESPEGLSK
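Drosophila S2 cells stably expressing Gal4-DBD/mouse RORγ fusion under metallothionein promoter plus UAS-luciferase; compound 1 h, then 700 uM CuSO4 induction for 20 h at ambient temperature; inhibition read as reduced luminescence.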
* hit, by the source's call. Unless noted, the call rests on the fitted dose curve; in most records, active means well fitted curve in the direction sought with a large enough effect; inconclusive means small, poorly fitted or top-dose-only effect, or another doubt; inactive means no such curve, though single readings can be large; an effect the other way counts as inactive or inconclusive. On the % scale 0 is the no-effect control and ±100 the full control effect.

What do the screens show for `COc1cc(Cn2c3ccc(NC(=O)CC(C)C(F)(F)F)cc3c(=O)n2C)ccc1F` (stereo not given)?
TDP1 cell noCPT: 16µM*; TDP1 cell CPT: inconclusive; IL-1B inflam inh: -14

What do the screens show for `O=C(c1ccc2ccccc2c1)N1CCN(c2ccc([N+](=O)[O-])c(N3CCOCC3)c2)CC1`?
VP16 counter: 3%; TDP1 cell noCPT: -20%; ELG1 repair inh: inconclusive; TDP1 cell CPT: inconclusive; IL-1B inflam inh: 12; RORgamma inh: 20%

Results for CNS(=O)(=O)c1cn(CC(=O)Nc2ccc(C(C)=O)cc2)cc1S(=O)(=O)NC ?
TDP1 cell noCPT: 0%; TDP1 cell CPT: -7%

Results for O=C(c1ccc(Br)cc1)N(c1ccccn1)C1CCCCC1 ?
VP16 counter: 2%; TDP1 cell noCPT: 15µM*; ELG1 repair inh: -21%; TDP1 cell CPT: inconclusive; IL-1B inflam inh: -2; RORgamma inh: 17%

What do the screens show for `COc1c2c(c(OC)c3ccccc13)[C@]1(OC2)O[C@H](CCO)C[C@H](O)[C@H]1O`?
TDP1 cell noCPT: 0%; TDP1 cell CPT: -3%; IL-1B inflam inh: inconclusive

Results for Cc1ccccc1Nc1oc(-c2ccccc2)nc1CCc1ccccc1 ?
VP16 counter: -4%; RORgamma inh: -19%

How did O=C(CSc1nnc(CCc2nc3ccccc3[nH]2)n1-c1ccccc1)NCc1ccccc1 do in these assays?
VP16 counter: inconclusive; TDP1 cell noCPT: inconclusive; ELG1 repair inh: -9%; TDP1 cell CPT: -22%; IL-1B inflam inh: -2; RORgamma inh: inconclusive

Results for CCN(Cc1nc2cc(Cl)ccc2c(=O)[nH]1)C(=O)c1nn(C)c(=O)c2ccccc12 ?
TDP1 cell noCPT: inconclusive; ELG1 repair inh: inconclusive; TDP1 cell CPT: -24%; IL-1B inflam inh: 16

How did CC1=CCC2CC1C2(C)C (stereo not given) do in these assays?
VP16 counter: -1%; TDP1 cell noCPT: 0%; TDP1 cell CPT: 1%; RORgamma inh: -1%

What do the screens show for `CC(C)CCn1c(C(C)O)nc2ccccc21` (stereo not given)?
VP16 counter: 10%; TDP1 cell noCPT: inconclusive; ELG1 repair inh: -14%; TDP1 cell CPT: -6%; IL-1B inflam inh: 10; RORgamma inh: -17%

How did Cc1cc(-n2c(SCc3ccccc3F)nc3[nH]ncc3c2=O)ccc1Cl do in these assays?
TDP1 cell noCPT: 16µM*; TDP1 cell CPT: inconclusive

What do the screens show for `Cc1cc(C(=O)CSc2nc(N)cc(=O)[nH]2)c(C)n1CC1CCCO1` (stereo not given)?
TDP1 cell noCPT: 18µM*; ELG1 repair inh: -16%; TDP1 cell CPT: 16µM*; IL-1B inflam inh: 15

Results for CC[C@]12c3[nH]c4ccc(Cl)cc4c3CCN1C(=O)[C@@H](CC(=O)NCC13CC4CC(CC(C4)C1)C3)C[C@@H]2C(=O)N1CCN(C(=O)C2CC2)CC1 ?
TDP1 cell noCPT: 3.3µM*; ELG1 repair inh: inconclusive; TDP1 cell CPT: 8.2µM*; IL-1B inflam inh: 0

What do the screens show for `COc1ccc(O)c(-c2cc(-c3ccc(F)cc3)n[nH]2)c1`?
VP16 counter: inconclusive; TDP1 cell noCPT: inconclusive; ELG1 repair inh: inconclusive; TDP1 cell CPT: -25%; IL-1B inflam inh: -51*; RORgamma inh: 13µM*

How did O=C(Nc1ccccc1)Nc1ccc2nnsc2c1 do in these assays?
VP16 counter: 22%; TDP1 cell noCPT: 16µM*; ELG1 repair inh: inconclusive; TDP1 cell CPT: 21µM*; IL-1B inflam inh: -95*; RORgamma inh: inconclusive

Results for Cc1cccc(-n2ncc(C(=O)N3CCN(Cc4ccccc4)CC3)c2C2CCN(C(=O)OC(C)(C)C)CC2)c1 ?
TDP1 cell noCPT: 16µM*; TDP1 cell CPT: 16µM*

How did CC(=O)NC1C(OC2OC(CC(O)C3OC([N+]4=CCC(=O)NC4=O)C(O)C3O)C(O)C(O)C2NC(=O)/C=C/CCCCCCCCC(C)C)OC(CO)C(O)C1O (stereo not given) do in these assays?
TDP1 cell noCPT: 0.09µM*; TDP1 cell CPT: 0.11µM*

How did C/C(=N\N=C1\NC(=O)C(CC(=O)O)S1)c1ccccn1 (stereo not given) do in these assays?
VP16 counter: 4%; TDP1 cell noCPT: -7%; ELG1 repair inh: 0%; TDP1 cell CPT: -1%; IL-1B inflam inh: 4; RORgamma inh: -28%

Results for CC(=O)N1CCc2c(sc3c2c(=O)n(-c2cc(Cl)ccc2C)c(=O)n3C)C1 ?
TDP1 cell noCPT: -9%; TDP1 cell CPT: 0%

What do the screens show for `O=C(Cc1ccc([N+](=O)[O-])cc1)NCc1cccnc1`?
VP16 counter: -1%; TDP1 cell noCPT: -6%; ELG1 repair inh: 13%; TDP1 cell CPT: 0%; IL-1B inflam inh: 9; RORgamma inh: -6%

How did CCOC(=O)N1CCN(C(=O)c2ccc(Cn3c(=S)[nH]c4cc(C(=O)OC)ccc4c3=O)cc2)CC1 do in these assays?
VP16 counter: -13%; TDP1 cell noCPT: 8.2µM*; ELG1 repair inh: inconclusive; TDP1 cell CPT: inconclusive; IL-1B inflam inh: 4; RORgamma inh: -41%

How did Cc1c(NC(=O)Cc2ccc(Cl)cc2)cccc1-c1nc2cccnc2s1 do in these assays?
TDP1 cell noCPT: 16µM*; TDP1 cell CPT: inconclusive

How did O=c1c2ccccc2nc2c3ccccc3c(NCc3ccco3)nn12 do in these assays?
VP16 counter: 2%; TDP1 cell noCPT: 21µM*; ELG1 repair inh: inconclusive; TDP1 cell CPT: inconclusive; IL-1B inflam inh: 18; RORgamma inh: -5%

What do the screens show for `Cc1ccc(C2=NC3(CCCC3)NC2=S)cc1`?
VP16 counter: 7.9µM*; TDP1 cell noCPT: -20%; ELG1 repair inh: inconclusive; TDP1 cell CPT: 2%; IL-1B inflam inh: 52; RORgamma inh: 2.5µM*

Screens deposited in PubChem by National Center for Advancing Translational Sciences (NCATS).
